40 compounds from PubChem BioAssay (NCI) can be followed below.

Compounds without any hit were thinned out: in the full panel of roughly 79,000, 15% have a hit. A number with no mark means an inactive call. Activity calls are given as the source filed them. No stated cut-off is given here; in the data, active means growth inhibition above about 70%; inactive means the rest. Where a SMILES comes first, the peptide text is derived from it.

One assay in a line: NCI Yeast Anticancer Drug Screen. Data for the mec2-1 strain (AID 157). As to conditions: S. cerevisiae mec2-1 strain, at 50.0 µM, stronger effect = higher value. In outline:
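mec2-1 yeast strain, carrying an alteration in DNA damage repair or cell cycle control, was exposed to compounds; growth inhibition was measured relative to vehicle-treated controls.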
Take `c1ccc2c(C3CO3)c3ccc4ccccc4c3cc2c1` (stereo not given): the growth inhibition is 99.5% (active).
For `O=C(NC(=O)c1c(F)cccc1F)Nc1cccc(C(F)(F)F)c1`, the growth inhibition is 6.15%.
Same read-out and setting: the same measure for `CC(C)(C)CC(C)(C)[N+](=O)[O-]`: -14.6%; for `CC(OC1CC(=O)CC2C(=O)C=CC(=O)C12)c1ccccc1` (stereo not given): 21.8%; for `Cn1cc(N=P(c2ccccc2)(c2ccccc2)c2ccccc2)c(=O)n(C)c1=O`: 4.15%.
`O=c1[nH]cnc2ncnn12`: the growth inhibition was 4.2%.
In the case of `CCOc1c(Cl)cc(Cl)cc1C(c1ccc(Cl)cc1S(=O)(=O)O)c1cc(Cl)cc(Cl)c1OCC`, the growth inhibition was 99.3% (active).
On to `COC(=O)C1(C)CCCC2(C)C3CC4OC4(C(C)C)CC3(O)CCC12` (stereo not given), for which the growth inhibition was 6.85%.
For the compound `CC(=O)NC(C(=O)NC(C)C(=O)N1CCCC1C(=O)O)C(C)C` (stereo not drawn) (Ac-Val-Ala-Pro-OH; configuration not given here), the growth inhibition is -19.5%.
As to `Cc1cc(Br)cc(C)c1NC(=O)C(=O)C1C(=O)C(CC2C(=O)c3ccccc3C2=O)C(=O)CC1(C)C` (stereo not given), the growth inhibition is 22.9%.
Consider `O=C(O)c1cccc(C2=CCCC2)c1`, for which the growth inhibition was 6.1%.
Turning to `CCC(=O)C(=O)c1ccccc1`, the growth inhibition is -6.5%.
Still for that read-out and setting: for `CSc1c(C#N)c(N)nc2c(N=Nc3ccc(Cl)cc3)c(N)nn12` the value was 3.65%; for `Oc1cccc2ccc(Br)nc12`, 15.2%; for `c1ccc(P(CCCP(c2ccccc2)c2ccccc2)c2ccccc2)cc1`, 21.4%.
With `CC(C=O)C1CCCCC1` (stereo not given), the growth inhibition is 10.1%.
Take `O=C(OCC(Cl)(Cl)Cl)N1[C@H]2C3=C(CCC3)[C@@H]([C@H]3O[C@H]32)N1C(=O)OCC(Cl)(Cl)Cl`: the growth inhibition is -8.35%.
As to `CCOc1c(N=Nc2ccccc2C)c(C)nn1C(N)=S`, the growth inhibition was 0.7%.
Same read-out and setting: for `O=[N+]([O-])c1ccc(N/N=C2\C=CCCC2)c([N+](=O)[O-])c1` the value was -11.9%; for `CCOc1cccc(C=Nc2ccccc2SSc2ccccc2N=Cc2cccc(OCC)c2O)c1O`, 18.6%; for `Cc1cccc(NC(=O)O/N=C(\Cl)C(C)C)c1`, -34.9%.
Consider `O=c1c(-c2c(-c3ccccc3)oc3ccc(Cl)cc3c2=O)c(-c2ccccc2)oc2ccc(Cl)cc12`, for which the growth inhibition is 3.9%.
As to `NNC(=O)c1nc[nH]c1C(=O)NN`, the growth inhibition is -2.6%.
On the same count and under the same terms, the same measure for `CSCCC(N)=O`: -6.95%; for `CC(=O)c1cc([N+](=O)[O-])c[nH]1`: 1.45%; for `CC(C)=Cc1cc(-c2cc(C=C(C)C)on2)no1`: -7.05%.
On the same count and under the same terms, the same measure for `CN1C(C(=O)O)CCC1C(=O)O` (stereo not given): 7.6%.
On the same count and under the same terms, for `O=C(N/N=C\c1cccc2c([N+](=O)[O-])cccc12)Nc1ccccc1` the value was -0.45%; for `CCOc1ccc(C(C)c2cc3c(cc2OC)OCO3)cc1` (stereo not given), 2.3%; for `Cc1ccccc1-c1nc2c([nH]1)c(=O)n(C)c(=O)n2C`, -2.2%.
Regarding `CCC(c1cccc(OC)c1)C(C(=O)O)c1ccc(OC)cc1` (stereo not given), the growth inhibition was 17.5%.
On to `N#CCCOCCSCCC#N`, for which the growth inhibition is 5.15%.
As to `C1C[OH+]CC[OH+]CCNCC[OH+]CC[OH+]CCN1.Cl.[Cl-].[Pt+4]`, the growth inhibition was -9.3%.
On the same count and under the same terms, for `O=NN(CCCl)C(=O)NCc1ccc[n+]([O-])c1` the value was 8.6%.
For the compound `C/C=C/c1nc2ccccc2[nH]1`, the growth inhibition was -2.45%.
In the case of `N#CC(c1ccccc1)c1cccc(C(=O)O)c1` (stereo not given), the growth inhibition was -13.5%.
`Cn1cc(C2(C)CC(C)(C)c3c2n(C)c2ccccc32)c2ccccc21` (stereo not given): the growth inhibition is -16.1%.
Consider `OCCN(c1ccccc1)c1nc(N(CCO)c2ccccc2)nc(N(CCO)c2ccccc2)n1`, for which the growth inhibition was 8.8%.
Take `N#CCCN(C1=NN(C(=O)CC(=O)Nc2cccc(Cl)c2)C(c2ccccc2)C1)c1ccccc1Cl` (stereo not given): the growth inhibition was -28.8%.
With `CNC(=S)N(C)c1ccccc1`, the growth inhibition was -9.85%.

The nature of another assay: NCI Yeast Anticancer Drug Screen. Data for the sgs1 mgt1 strain (AID 161).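 Further: 0% = growth of cultures given vehicle only.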 As to conditions: S. cerevisiae sgs1 mgt1 strain, at 50.0 µM, stronger effect = higher value. In outline: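 Yeast cells carrying a defined DNA-repair defect were exposed to test compounds. Growth inhibition was measured relative to vehicle-treated controls.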
For `c1ccc2c(C3CO3)c3ccc4ccccc4c3cc2c1` (stereo not given), the growth inhibition is 99.5% (active).
Take `O=C(NC(=O)c1c(F)cccc1F)Nc1cccc(C(F)(F)F)c1`: the growth inhibition is 3.9%.
The same measure, in the same setting: for `CC(C)(C)CC(C)(C)[N+](=O)[O-]` the value was 2.75%.
Turning to `CC(OC1CC(=O)CC2C(=O)C=CC(=O)C12)c1ccccc1` (stereo not given), the growth inhibition was 26.3%.
Turning to `Cn1cc(N=P(c2ccccc2)(c2ccccc2)c2ccccc2)c(=O)n(C)c1=O`, the growth inhibition was -11.1%.
Regarding `O=c1[nH]cnc2ncnn12`, the growth inhibition was 9.65%.
On to `CCOc1c(Cl)cc(Cl)cc1C(c1ccc(Cl)cc1S(=O)(=O)O)c1cc(Cl)cc(Cl)c1OCC`, for which the growth inhibition was 99.6% (active).
As for `COC(=O)C1(C)CCCC2(C)C3CC4OC4(C(C)C)CC3(O)CCC12` (stereo not given), the growth inhibition is 4%.
On the same count and under the same terms, for `CC(=O)NC(C(=O)NC(C)C(=O)N1CCCC1C(=O)O)C(C)C` (stereo not drawn) (Ac-Val-Ala-Pro-OH; configuration not given here) the value was -1.1%; for `Cc1cc(Br)cc(C)c1NC(=O)C(=O)C1C(=O)C(CC2C(=O)c3ccccc3C2=O)C(=O)CC1(C)C` (stereo not given), 0.75%; for `O=C(O)c1cccc(C2=CCCC2)c1`, 14.1%.
On the same count and under the same terms, for `CCC(=O)C(=O)c1ccccc1` the value was -0.4%; for `CSc1c(C#N)c(N)nc2c(N=Nc3ccc(Cl)cc3)c(N)nn12`, -9.1%.
As to `Oc1cccc2ccc(Br)nc12`, the growth inhibition is 7.25%.
With `c1ccc(P(CCCP(c2ccccc2)c2ccccc2)c2ccccc2)cc1`, the growth inhibition was -24.6%.
Regarding `CC(C=O)C1CCCCC1` (stereo not given), the growth inhibition is 0.6%.
With `O=C(OCC(Cl)(Cl)Cl)N1[C@H]2C3=C(CCC3)[C@@H]([C@H]3O[C@H]32)N1C(=O)OCC(Cl)(Cl)Cl`, the growth inhibition is -1.9%.
As for `CCOc1c(N=Nc2ccccc2C)c(C)nn1C(N)=S`, the growth inhibition is 18.3%.
The same measure, in the same setting: the same measure for `O=[N+]([O-])c1ccc(N/N=C2\C=CCCC2)c([N+](=O)[O-])c1`: -13%; for `CCOc1cccc(C=Nc2ccccc2SSc2ccccc2N=Cc2cccc(OCC)c2O)c1O`: 61.5%.
For `Cc1cccc(NC(=O)O/N=C(\Cl)C(C)C)c1`, the growth inhibition is 70%.
Consider `O=c1c(-c2c(-c3ccccc3)oc3ccc(Cl)cc3c2=O)c(-c2ccccc2)oc2ccc(Cl)cc12`, for which the growth inhibition was 5.3%.
As to `NNC(=O)c1nc[nH]c1C(=O)NN`, the growth inhibition is 21.5%.
In the case of `CSCCC(N)=O`, the growth inhibition is 9.8%.
For the compound `CC(=O)c1cc([N+](=O)[O-])c[nH]1`, the growth inhibition is 1.1%.
`CC(C)=Cc1cc(-c2cc(C=C(C)C)on2)no1`: the growth inhibition is 3.85%.
With `CN1C(C(=O)O)CCC1C(=O)O` (stereo not given), the growth inhibition was 6.55%.
`O=C(N/N=C\c1cccc2c([N+](=O)[O-])cccc12)Nc1ccccc1`: the growth inhibition is -21.9%.
On the same count and under the same terms, for `CCOc1ccc(C(C)c2cc3c(cc2OC)OCO3)cc1` (stereo not given) the value was 20.8%; for `Cc1ccccc1-c1nc2c([nH]1)c(=O)n(C)c(=O)n2C`, -10.2%.
Turning to `CCC(c1cccc(OC)c1)C(C(=O)O)c1ccc(OC)cc1` (stereo not given), the growth inhibition was 12.6%.
Regarding `N#CCCOCCSCCC#N`, the growth inhibition was -5.95%.
With `C1C[OH+]CC[OH+]CCNCC[OH+]CC[OH+]CCN1.Cl.[Cl-].[Pt+4]`, the growth inhibition was 6.25%.
Consider `O=NN(CCCl)C(=O)NCc1ccc[n+]([O-])c1`, for which the growth inhibition is -2%.
In the case of `C/C=C/c1nc2ccccc2[nH]1`, the growth inhibition is -3%.
Take `N#CC(c1ccccc1)c1cccc(C(=O)O)c1` (stereo not given): the growth inhibition was 5.6%.
On to `Cn1cc(C2(C)CC(C)(C)c3c2n(C)c2ccccc32)c2ccccc21` (stereo not given), for which the growth inhibition was -12.2%.
`OCCN(c1ccccc1)c1nc(N(CCO)c2ccccc2)nc(N(CCO)c2ccccc2)n1`: the growth inhibition was 32.5%.
`N#CCCN(C1=NN(C(=O)CC(=O)Nc2cccc(Cl)c2)C(c2ccccc2)C1)c1ccccc1Cl` (stereo not given): the growth inhibition was -16.1%.
`CNC(=S)N(C)c1ccccc1`: the growth inhibition was -15.9%.
